According to the supplement of paper PMC10849652:
The full data set covers some 8,800 targets. This sample favours those with a hit. About 0.5% of all pairs of compound and target were hits. Unmarked numbers belong to inactive results.

Legend:
Test in all cases: log2 fold change, soluble protein after heating vs DMSO (PISA); higher = thermal stabilisation; K562 lysate, 10 uM; active = over 0.2 and 3.5 SD of the protein, either way, in both replicates (recomputed)
ibrutinib = compound: C=CC(=O)N1CCC[C@@H](n2nc(-c3ccc(Oc4ccccc4)cc3)c3c(N)ncnc32)C1 [ibrutinib]
How it was run: (§1)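 Soluble protein was defined as the supernatant remaining after 21,000xg for 90 min, following pooling of heated aliquots and adjustment to 0.5% NP-40 at 4°C. Before that, crude K562 extract at 1 mg/mL protein in PBS pH 7.4 with 1 mM MgCl2 was treated with 10 μM compound for 30 min and heated for 3 min across 48°C-58°C. Quantification used TMTpro 16plex LC-MS/MS with channel sums equalised, and values are log-two fold changes in thermal stability relative to solvent controls from duplicates.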

[1] = compound: CC(=O)c1cnc2ccc(-c3cc(Cl)c(O)c(Cl)c3)nc2c1N[C@H]1CC[C@H](CN(C)C)CC1
How it was run: as §1

ralimetinib = compound: CC(C)(C)Cn1c(N)nc2ccc(-c3[nH]c(C(C)(C)C)nc3-c3ccc(F)cc3)nc21 [ralimetinib]
How it was run: as §1

[2] = compound: CC(C)(O)CC(=O)NCCn1ccc2ncnc(Nc3ccc(Oc4cccc(C(F)(F)F)c4)c(Cl)c3)c21
How it was run: as §1

[3] = compound: CC(C)C1=C2N=C(C=C(N2N=C1)NCC3=CC=CC=C3)NCCCCCCN
How it was run: as §1

[4] = compound: CC1=C(C(CC(=O)N1)C2=CC=C(C=C2)C(F)(F)F)C(=O)NC3=C(C=C4C(=C3)C=NN4)F
How it was run: as §1

[5] = compound: CC1=C(C2=C(C=C1)C(=O)C3=CC=CC=C3N2CCCN)C
How it was run: as §1

[6] = compound: CC1=C(C=C(C=C1)NC(=O)C2=CC(=CC=C2)C(C)(C)C#N)NC3=CC4=C(C=C3)N=CN(C4=O)C
How it was run: as §1

[7] = compound: CC1=C(C=C(C=C1)NC(=O)C2=CC(=CC=C2)N(C)C)NC(=O)C3=CC=C(C=C3)O
How it was run: as §1

[8] = compound: CC1=CC=C(C=C1)SC2=C3C=C(SC3=CN=C2)C(=O)N
How it was run: as §1

vemurafenib = compound: CCCS(=O)(=O)Nc1ccc(F)c(C(=O)c2c[nH]c3ncc(-c4ccc(Cl)cc4)cc23)c1F [vemurafenib]
How it was run: as §1

[9] = compound: CCCS(=O)(=O)Nc1ccc(F)c(C(=O)c2c[nH]c3ncc(Cl)cc23)c1F
How it was run: as §1

barasertib = compound: CCN(CCCOc1ccc2c(Nc3cc(CC(=O)Nc4cccc(F)c4)[nH]n3)ncnc2c1)CCOP(=O)(O)O [barasertib]
How it was run: as §1

[10] = compound: CC[C@@H]1C(=O)N(C)c2cnc(Nc3ccc(C(=O)NC4CCN(C)CC4)cc3OC)nc2N1C1CCCC1
How it was run: as §1

volasertib = compound: CC[C@@H]1C(=O)N(C)c2cnc(Nc3ccc(C(=O)N[C@H]4CC[C@H](N5CCN(CC6CC6)CC5)CC4)cc3OC)nc2N1C(C)C [volasertib]
How it was run: as §1

[11] = compound: CCn1c(C(=O)N(C2CC2)C2CC2)cc2c3c(ncn3C)c(Nc3cc(C)n(C)n3)nc21
How it was run: as §1

[12] = compound: CCn1cc(-c2ccnc3[nH]c(-c4cccc(CN(C)C)c4)cc23)c(-c2ccc(NC(=O)N(C)C)cc2)n1
How it was run: as §1

[13] = compound: CN1CCC(CNc2ccc3ncc(-c4cccc(OC(F)(F)F)c4)n3n2)CC1
How it was run: as §1

saracatinib = compound: CN1CCN(CCOc2cc(OC3CCOCC3)c3c(Nc4c(Cl)ccc5c4OCO5)ncnc3c2)CC1 [saracatinib]
How it was run: as §1

sotrastaurin = compound: CN1CCN(c2nc(C3=C(c4c[nH]c5ccccc45)C(=O)NC3=O)c3ccccc3n2)CC1 [sotrastaurin]
How it was run: as §1

Sequence of UniProt Q8TD55 (Q8TD55 whole entry, looked up): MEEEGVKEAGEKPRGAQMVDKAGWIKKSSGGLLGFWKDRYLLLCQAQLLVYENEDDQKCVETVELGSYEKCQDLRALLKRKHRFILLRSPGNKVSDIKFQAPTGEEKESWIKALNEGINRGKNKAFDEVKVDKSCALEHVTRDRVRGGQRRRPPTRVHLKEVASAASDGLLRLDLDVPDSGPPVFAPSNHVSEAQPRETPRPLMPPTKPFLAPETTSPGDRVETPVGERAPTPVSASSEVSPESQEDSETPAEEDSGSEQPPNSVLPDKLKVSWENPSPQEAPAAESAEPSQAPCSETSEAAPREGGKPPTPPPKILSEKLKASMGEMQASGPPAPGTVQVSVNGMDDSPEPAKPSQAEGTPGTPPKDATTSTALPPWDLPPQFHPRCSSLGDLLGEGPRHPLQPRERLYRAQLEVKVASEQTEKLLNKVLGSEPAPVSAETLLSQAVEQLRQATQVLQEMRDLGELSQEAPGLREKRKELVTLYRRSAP
Sequence of UniProt Q01813 (Q01813 whole entry, looked up): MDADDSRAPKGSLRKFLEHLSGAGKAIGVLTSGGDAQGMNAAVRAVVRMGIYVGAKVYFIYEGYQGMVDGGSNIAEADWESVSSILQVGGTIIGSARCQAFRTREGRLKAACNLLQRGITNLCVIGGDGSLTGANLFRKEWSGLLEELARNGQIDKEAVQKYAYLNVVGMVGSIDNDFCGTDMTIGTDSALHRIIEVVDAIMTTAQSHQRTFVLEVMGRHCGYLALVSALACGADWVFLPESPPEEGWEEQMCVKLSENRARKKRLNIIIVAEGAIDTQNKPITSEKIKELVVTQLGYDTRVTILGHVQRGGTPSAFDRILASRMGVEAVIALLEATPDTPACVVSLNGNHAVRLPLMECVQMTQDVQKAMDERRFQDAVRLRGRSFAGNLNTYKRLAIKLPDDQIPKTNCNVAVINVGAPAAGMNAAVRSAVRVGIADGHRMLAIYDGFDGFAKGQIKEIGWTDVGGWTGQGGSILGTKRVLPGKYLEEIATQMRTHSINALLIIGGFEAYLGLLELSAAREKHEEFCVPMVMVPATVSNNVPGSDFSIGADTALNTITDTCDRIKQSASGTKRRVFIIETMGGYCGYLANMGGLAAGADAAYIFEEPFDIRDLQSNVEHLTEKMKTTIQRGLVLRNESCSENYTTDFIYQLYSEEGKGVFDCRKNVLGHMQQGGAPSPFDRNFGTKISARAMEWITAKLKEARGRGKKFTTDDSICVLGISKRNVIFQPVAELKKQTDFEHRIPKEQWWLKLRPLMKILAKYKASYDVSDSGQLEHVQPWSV
Sequence of UniProt Q12972 (Q12972 whole entry, looked up): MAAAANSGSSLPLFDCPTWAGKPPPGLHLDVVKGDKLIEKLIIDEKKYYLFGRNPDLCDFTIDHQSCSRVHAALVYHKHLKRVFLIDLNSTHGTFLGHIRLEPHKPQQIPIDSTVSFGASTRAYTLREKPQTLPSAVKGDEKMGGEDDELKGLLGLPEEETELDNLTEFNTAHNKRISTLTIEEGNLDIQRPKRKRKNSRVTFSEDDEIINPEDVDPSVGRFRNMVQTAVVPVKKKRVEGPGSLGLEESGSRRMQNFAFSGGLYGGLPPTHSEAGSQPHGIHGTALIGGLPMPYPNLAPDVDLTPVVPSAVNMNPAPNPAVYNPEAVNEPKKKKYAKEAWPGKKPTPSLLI
Sequence of UniProt Q8IZ21 (Q8IZ21 whole entry, looked up): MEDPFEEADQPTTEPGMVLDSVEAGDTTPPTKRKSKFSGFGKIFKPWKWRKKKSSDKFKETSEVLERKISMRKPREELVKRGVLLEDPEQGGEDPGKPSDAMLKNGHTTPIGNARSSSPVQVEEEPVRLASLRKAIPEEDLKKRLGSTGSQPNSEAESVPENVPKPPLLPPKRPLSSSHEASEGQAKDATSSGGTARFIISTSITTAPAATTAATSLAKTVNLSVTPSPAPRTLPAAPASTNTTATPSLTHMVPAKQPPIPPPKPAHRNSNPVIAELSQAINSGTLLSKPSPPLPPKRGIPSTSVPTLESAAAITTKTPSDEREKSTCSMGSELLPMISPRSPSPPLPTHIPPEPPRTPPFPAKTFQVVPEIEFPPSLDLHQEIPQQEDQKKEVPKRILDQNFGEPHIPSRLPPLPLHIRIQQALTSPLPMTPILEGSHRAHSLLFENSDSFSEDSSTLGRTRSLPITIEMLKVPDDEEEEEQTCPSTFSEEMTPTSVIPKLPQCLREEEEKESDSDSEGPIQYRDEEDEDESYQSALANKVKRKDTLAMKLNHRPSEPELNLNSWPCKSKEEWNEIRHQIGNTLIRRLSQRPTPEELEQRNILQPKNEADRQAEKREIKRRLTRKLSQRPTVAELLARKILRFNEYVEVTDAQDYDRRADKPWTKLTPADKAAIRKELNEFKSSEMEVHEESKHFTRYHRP
Sequence of UniProt Q9NVM4 (Q9NVM4 whole entry, looked up): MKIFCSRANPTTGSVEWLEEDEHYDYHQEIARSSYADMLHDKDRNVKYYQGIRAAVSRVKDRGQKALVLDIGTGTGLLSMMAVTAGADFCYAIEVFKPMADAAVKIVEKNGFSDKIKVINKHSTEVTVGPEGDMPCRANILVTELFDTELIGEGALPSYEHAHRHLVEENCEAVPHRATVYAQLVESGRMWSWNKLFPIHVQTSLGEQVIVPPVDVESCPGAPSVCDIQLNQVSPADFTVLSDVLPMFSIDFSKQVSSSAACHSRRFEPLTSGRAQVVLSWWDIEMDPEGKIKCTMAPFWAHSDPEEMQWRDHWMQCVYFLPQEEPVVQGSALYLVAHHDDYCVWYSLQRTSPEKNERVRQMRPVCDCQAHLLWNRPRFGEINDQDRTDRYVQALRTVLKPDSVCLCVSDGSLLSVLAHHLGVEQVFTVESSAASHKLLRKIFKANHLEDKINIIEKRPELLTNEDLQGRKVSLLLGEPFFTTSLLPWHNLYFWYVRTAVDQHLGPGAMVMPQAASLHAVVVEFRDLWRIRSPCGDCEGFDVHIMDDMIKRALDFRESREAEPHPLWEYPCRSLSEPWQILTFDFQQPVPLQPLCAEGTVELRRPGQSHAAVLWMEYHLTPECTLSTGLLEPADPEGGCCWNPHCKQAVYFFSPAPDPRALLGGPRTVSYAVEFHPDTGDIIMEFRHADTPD
Sequence of UniProt P27986 (P27986 whole entry, looked up): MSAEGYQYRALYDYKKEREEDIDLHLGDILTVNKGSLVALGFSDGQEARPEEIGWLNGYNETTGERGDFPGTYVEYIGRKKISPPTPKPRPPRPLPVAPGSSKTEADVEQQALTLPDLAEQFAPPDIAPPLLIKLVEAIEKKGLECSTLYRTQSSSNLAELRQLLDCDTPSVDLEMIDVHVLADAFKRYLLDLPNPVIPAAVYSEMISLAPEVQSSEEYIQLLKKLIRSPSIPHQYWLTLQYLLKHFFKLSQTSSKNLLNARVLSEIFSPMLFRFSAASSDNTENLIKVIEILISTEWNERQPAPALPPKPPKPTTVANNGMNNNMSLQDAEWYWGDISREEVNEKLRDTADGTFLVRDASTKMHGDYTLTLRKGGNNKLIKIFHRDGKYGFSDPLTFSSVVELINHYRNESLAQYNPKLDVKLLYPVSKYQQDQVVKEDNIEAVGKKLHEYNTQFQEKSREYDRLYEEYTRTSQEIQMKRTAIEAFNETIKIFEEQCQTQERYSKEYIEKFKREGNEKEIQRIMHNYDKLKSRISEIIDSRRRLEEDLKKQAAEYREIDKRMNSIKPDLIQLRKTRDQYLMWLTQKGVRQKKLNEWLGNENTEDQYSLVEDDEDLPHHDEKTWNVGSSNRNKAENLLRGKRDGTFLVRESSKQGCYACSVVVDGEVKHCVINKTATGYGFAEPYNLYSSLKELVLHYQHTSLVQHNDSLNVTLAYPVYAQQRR
Sequence of UniProt O94906 (O94906 whole entry, looked up): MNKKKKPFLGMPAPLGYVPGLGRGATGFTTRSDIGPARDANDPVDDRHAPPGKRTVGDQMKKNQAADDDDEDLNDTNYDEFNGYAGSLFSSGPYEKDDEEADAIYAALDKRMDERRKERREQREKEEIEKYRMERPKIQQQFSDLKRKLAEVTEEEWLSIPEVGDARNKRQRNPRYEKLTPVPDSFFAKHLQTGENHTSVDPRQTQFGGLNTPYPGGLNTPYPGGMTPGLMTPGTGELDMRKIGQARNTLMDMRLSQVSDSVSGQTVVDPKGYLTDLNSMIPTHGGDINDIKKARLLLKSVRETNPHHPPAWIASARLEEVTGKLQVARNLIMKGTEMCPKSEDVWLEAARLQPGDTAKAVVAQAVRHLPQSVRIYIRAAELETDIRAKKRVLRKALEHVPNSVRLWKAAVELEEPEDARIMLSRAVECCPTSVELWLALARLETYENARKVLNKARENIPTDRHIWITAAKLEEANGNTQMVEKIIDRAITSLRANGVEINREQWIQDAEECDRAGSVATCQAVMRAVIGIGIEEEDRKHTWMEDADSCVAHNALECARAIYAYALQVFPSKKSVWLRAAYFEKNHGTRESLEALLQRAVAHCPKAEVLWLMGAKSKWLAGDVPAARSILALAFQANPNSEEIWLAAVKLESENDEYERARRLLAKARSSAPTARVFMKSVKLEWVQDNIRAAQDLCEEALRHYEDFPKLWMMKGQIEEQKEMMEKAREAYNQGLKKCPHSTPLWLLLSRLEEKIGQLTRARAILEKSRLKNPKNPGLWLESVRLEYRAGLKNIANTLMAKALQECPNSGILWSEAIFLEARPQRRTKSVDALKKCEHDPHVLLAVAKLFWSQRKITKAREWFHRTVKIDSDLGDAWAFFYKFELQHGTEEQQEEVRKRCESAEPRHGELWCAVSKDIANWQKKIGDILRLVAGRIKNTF

Target	log2 fold change (ibrutinib)	log2 fold change [1]	log2 fold change (ralimetinib)	log2 fold change [2]	log2 fold change [3]	log2 fold change [4]	log2 fold change [5]	log2 fold change [6]	log2 fold change [7]	log2 fold change [8]	log2 fold change (vemurafenib)	log2 fold change [9]	log2 fold change (barasertib)	log2 fold change [10]	log2 fold change (volasertib)	log2 fold change [11]	log2 fold change [12]	log2 fold change [13]	log2 fold change (saracatinib)	log2 fold change (sotrastaurin)
PWP1 (UniProt Q13610)	0.022	-0.017	0.012	-0.011	-0.02	-0.053	-0.025	-0.009	0.032	-0.001	-0.09	0.019	0.012	-0.032	-0.004	-0.023	0.62 (active)	-0.039	0.01	-0.021
PICALM (UniProt H0YEH1)	-0.077	0.009	-0.035	-0.039	0.05	0.003	0.014	-0.024	0.012	-0.091	0.05	-0.094	-0.018	-0.008	-0.011	-0.014	-0.54 (active)	0.248	0.056	0.126
PHKG2 (UniProt P15735)	-0.099	0.168	0.003	-0.011	0.03	-0.029	-0.018	-0.018	-0.004	-0.027	-0.074	-0.055	0.126	0.074	0.073	-0.007	-0.103	0.045	0.062	-0.054
PRPF6 (UniProt O94906)	0	0	0.038	0.022	0.005	-0.008	0.001	-0.022	0.053	0.007	-0.019	0.004	0.039	-0.057	-0.015	0.019	0.034	-0.049	0.009	0.025
PIK3R1 (UniProt P27986)	-0.018	0.302	-0.003	-0.06	-0.008	-0.006	0.027	-0.013	-0.006	0.019	0.011	-0.01	-0.005	0.172	0.016	0.023	-0.037	0.365 (active)	0.025	0.056
PRMT7 (UniProt Q9NVM4)	0.043	-0.016	0.042	-0.01	0.017	0	-0.008	0.013	0.031	0.008	0.058	-0.006	0.018	-0.02	0.001	-0.013	0.013	0.003	0.045	0.009
POLR2G (UniProt P62487)	-0.01	-0.001	0.027	-0.017	-0.028	-0.015	0.02	0.029	-0.008	-0.01	-0.014	0.02	-0.003	0.03	0.023	0	0.025	0.05	0.016	0.011
PDCD6IP isoform 2 (UniProt Q8WUM4)	-0.035	0.009	0.003	0.025	0.013	-0.006	0.046	-0.013	0.029	0.016	-0.018	-0.005	-0.008	-0.036	-0.022	0.032	0.071	-0.054	0.011	0.003
PFKP (UniProt Q01813)	-0.001	0.009	0.004	-0.029	0.001	-0.015	0.007	0.003	0.002	0.062	-0.047	-0.056	0.018	-0.005	0.015	-0.007	0.052	-0.033	0.008	-0.025
PHACTR4 isoform 2 (UniProt Q8IZ21)	-0.009	-0.005	-0.009	-0.047	-0.019	0.025	-0.028	0.021	-0.016	-0.01	0.011	0.011	-0.008	0.065	0.023	-0.003	0.836 (active)	-0.178	0	0.013
PPP1R8 (UniProt Q12972)	-0.029	-0.026	-0.039	-0.031	0.011	-0.011	-0.034	0.002	-0.036	-0.028	0.049	-0.011	-0.032	0.08	-0.007	-0.031	-0.28 (active)	0.176	-0.038	0.015
PLEKHO2 (UniProt Q8TD55)	0.358	-0.102	-0.11	0.108	0.006	0.01	0.069	0.048	0.252	-0.129	0.034	0.247	0.161	0.068	0.151	0.126	0.136	0.016	0.278	-0.054
